# Experimental data: article PMC7862700, “An all-to-all approach to the identification of sequence-specific readers for epigenetic DNA modifications on cytosine”
# Legend:
# Experiment in all cases: DAPPL (digital affinity profiling via proximity ligation, sequencing); 10 mM Tris-HCl pH 7.5, 50 mM NaCl, 1 mM DTT, 4% glycerol, room temperature, 30 min; GST-TFs on glutathione beads, 16-mer random dsDNA library, 0.1% formaldehyde crosslink after washing; high values mean tight binding
# FEV = molecular target: T1, FEV (Homo sapiens, UniProt Q99581 1-238); settings: protein: recombinant; tags: N-terminal GST; dsDNA, one strand shown
# T1 sequence: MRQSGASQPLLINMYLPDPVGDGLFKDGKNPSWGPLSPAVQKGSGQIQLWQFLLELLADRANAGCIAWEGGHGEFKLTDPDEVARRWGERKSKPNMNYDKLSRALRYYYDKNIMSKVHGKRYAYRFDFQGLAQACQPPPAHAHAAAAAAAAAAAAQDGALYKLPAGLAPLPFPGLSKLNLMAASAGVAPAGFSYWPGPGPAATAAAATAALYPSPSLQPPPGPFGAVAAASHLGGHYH
# Method in brief: (§1)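 Each value of binding signal is a hexamer's read frequency for a factor divided by the same hexamer's frequency in the tag-only sample. Barcoded, bead-captured GST fusions of human transcription factors made in yeast were pooled with that sample and incubated with 200 nmole of a random double-stranded 16-mer DNA library in Tris/NaCl/DTT/glycerol buffer at room temperature for 30 min. Washing, 0.1% formaldehyde crosslinking, proximity ligation, PCR and Illumina NextSeq500 sequencing followed.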
# ETV5 = ETV5 (Homo sapiens, UniProt P41161 1-510); settings: protein: recombinant; tags: N-terminal GST; dsDNA, one strand shown
# Method in brief: as §1
# HSF1 = HSF1 (Homo sapiens, UniProt Q00613 1-529); settings: protein: recombinant; tags: N-terminal GST; chain copies: 3; dsDNA, one strand shown
# Method in brief: as §1
# SPIC = molecular target: T2, SPIC (Homo sapiens, UniProt Q8N5J4 1-248); settings: protein: recombinant; tags: N-terminal GST; dsDNA, one strand shown
# T2 sequence: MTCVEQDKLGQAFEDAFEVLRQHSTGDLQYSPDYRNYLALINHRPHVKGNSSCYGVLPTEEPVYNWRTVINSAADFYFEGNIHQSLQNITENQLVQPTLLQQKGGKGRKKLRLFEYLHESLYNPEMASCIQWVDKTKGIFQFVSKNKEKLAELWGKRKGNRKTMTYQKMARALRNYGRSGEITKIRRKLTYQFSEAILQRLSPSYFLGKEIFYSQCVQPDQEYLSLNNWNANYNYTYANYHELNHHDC
# Method in brief: as §1
# ELF4 = ELF4 (Homo sapiens, UniProt Q99607 1-663); settings: protein: recombinant; tags: N-terminal GST; dsDNA, one strand shown
# Method in brief: as §1
# ELK4 = molecular target: T3, ELK4 (Homo sapiens, UniProt P28324-2 1-405); settings: protein: recombinant; tags: N-terminal GST; dsDNA, one strand shown
# T3 sequence: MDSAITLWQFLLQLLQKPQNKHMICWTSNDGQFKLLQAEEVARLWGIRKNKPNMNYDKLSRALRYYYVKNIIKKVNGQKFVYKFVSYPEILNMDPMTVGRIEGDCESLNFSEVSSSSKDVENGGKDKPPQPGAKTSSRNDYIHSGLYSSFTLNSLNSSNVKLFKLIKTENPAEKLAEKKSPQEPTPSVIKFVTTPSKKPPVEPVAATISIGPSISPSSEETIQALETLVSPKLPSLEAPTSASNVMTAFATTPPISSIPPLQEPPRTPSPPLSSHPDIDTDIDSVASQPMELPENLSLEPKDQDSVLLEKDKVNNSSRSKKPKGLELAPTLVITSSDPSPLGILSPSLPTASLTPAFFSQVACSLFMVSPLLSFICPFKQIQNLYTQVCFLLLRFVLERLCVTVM
# Method in brief: as §1
# ETV2 = molecular target: T4, ETV2 (Homo sapiens, UniProt O00321 1-342); settings: protein: recombinant; tags: N-terminal GST; dsDNA, one strand shown
# T4 sequence: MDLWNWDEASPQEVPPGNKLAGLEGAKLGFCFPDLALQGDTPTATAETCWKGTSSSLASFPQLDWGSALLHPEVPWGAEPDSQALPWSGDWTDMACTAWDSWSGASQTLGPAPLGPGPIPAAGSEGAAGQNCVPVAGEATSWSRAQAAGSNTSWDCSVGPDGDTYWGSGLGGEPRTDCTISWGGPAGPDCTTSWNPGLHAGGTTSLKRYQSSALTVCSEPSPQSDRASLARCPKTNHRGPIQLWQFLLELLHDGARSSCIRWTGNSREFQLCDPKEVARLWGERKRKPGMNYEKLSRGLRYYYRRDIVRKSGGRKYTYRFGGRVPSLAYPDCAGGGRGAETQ
# Method in brief: as §1
# ELF3 = molecular target: T5, ELF3 (Homo sapiens, UniProt P78545 1-371); settings: protein: recombinant; tags: N-terminal GST; dsDNA, one strand shown
# T5 sequence: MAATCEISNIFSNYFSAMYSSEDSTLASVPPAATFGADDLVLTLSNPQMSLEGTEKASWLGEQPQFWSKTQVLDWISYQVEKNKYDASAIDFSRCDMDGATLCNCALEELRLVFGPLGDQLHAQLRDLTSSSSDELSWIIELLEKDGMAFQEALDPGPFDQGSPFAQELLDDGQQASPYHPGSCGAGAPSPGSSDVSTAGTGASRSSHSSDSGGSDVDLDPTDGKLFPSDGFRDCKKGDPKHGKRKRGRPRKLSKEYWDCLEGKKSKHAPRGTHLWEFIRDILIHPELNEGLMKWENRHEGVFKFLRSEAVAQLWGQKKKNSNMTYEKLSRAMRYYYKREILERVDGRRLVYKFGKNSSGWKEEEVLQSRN
# Method in brief: as §1
# CRX = CRX (Homo sapiens, UniProt O43186 1-299); settings: protein: recombinant; tags: N-terminal GST; dsDNA, one strand shown
# Method in brief: as §1
# ETV1 = ETV1 (Homo sapiens, UniProt P50549 1-477); settings: protein: recombinant; tags: N-terminal GST; dsDNA, one strand shown
# Method in brief: as §1
# ERF = molecular target: T6, ERF (Homo sapiens, UniProt P50548 1-548); settings: protein: recombinant; tags: N-terminal GST; dsDNA, one strand shown
# T6 sequence: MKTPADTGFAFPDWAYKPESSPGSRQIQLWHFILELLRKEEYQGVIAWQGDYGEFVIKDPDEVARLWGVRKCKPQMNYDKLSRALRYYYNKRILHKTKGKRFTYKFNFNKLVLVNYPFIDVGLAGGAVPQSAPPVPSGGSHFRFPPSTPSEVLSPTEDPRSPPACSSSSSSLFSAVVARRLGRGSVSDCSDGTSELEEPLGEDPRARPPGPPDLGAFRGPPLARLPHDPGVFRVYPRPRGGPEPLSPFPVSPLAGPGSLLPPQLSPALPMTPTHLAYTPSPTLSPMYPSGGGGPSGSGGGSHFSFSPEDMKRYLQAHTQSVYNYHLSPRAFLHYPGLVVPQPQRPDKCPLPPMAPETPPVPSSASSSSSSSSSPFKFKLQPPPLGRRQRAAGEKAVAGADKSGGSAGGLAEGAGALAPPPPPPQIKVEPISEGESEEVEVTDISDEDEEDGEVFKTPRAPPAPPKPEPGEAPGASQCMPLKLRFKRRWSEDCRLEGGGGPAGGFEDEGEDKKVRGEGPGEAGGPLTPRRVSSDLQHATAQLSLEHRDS
# Method in brief: as §1
# ETV3L = molecular target: T7, ETV3L (Homo sapiens, UniProt Q6ZN32 1-361); settings: protein: recombinant; tags: N-terminal GST; dsDNA, one strand shown
# T7 sequence: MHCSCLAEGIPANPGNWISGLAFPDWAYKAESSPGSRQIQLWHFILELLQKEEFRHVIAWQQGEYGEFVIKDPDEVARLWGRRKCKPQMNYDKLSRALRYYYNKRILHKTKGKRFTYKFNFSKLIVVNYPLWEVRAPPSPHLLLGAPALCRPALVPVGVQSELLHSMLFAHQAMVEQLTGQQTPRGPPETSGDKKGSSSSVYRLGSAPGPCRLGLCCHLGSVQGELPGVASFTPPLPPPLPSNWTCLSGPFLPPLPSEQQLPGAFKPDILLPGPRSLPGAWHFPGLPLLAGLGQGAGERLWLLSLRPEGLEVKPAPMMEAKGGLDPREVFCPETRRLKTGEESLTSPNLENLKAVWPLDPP
# Method in brief: as §1
# ETS2 = molecular target: T8, ETS2 (Homo sapiens, UniProt P15036 1-469); settings: protein: recombinant; tags: N-terminal GST; dsDNA, one strand shown
# T8 sequence: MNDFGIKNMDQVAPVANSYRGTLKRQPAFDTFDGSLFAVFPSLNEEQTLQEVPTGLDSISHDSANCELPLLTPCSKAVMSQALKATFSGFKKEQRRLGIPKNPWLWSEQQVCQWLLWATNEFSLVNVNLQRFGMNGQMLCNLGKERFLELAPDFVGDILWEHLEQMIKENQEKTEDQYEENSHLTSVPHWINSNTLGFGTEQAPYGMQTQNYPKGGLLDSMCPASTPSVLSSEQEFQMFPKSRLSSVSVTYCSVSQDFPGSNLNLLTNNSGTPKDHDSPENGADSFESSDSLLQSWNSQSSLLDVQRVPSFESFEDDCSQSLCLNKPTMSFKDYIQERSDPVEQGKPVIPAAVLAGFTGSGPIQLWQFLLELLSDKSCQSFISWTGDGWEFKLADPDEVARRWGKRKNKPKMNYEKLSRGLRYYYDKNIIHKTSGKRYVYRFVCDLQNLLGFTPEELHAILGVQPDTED
# Method in brief: as §1
# SPDEF = molecular target: T9, SPDEF (Homo sapiens, UniProt O95238 1-335); settings: protein: recombinant; tags: N-terminal GST; dsDNA, one strand shown
# T9 sequence: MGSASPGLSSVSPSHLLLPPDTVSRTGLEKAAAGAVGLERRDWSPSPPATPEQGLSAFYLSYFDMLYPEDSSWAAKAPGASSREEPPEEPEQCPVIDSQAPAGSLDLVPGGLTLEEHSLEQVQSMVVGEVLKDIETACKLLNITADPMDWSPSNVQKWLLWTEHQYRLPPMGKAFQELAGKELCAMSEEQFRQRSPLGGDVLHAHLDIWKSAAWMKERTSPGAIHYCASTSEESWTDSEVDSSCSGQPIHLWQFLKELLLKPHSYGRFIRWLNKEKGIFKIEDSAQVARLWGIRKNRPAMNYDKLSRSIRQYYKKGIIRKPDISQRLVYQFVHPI
# Method in brief: as §1
# ETV7 = molecular target: T10, ETV7 (Homo sapiens, UniProt Q9Y603 1-341); settings: protein: recombinant; tags: N-terminal GST; dsDNA, one strand shown
# T10 sequence: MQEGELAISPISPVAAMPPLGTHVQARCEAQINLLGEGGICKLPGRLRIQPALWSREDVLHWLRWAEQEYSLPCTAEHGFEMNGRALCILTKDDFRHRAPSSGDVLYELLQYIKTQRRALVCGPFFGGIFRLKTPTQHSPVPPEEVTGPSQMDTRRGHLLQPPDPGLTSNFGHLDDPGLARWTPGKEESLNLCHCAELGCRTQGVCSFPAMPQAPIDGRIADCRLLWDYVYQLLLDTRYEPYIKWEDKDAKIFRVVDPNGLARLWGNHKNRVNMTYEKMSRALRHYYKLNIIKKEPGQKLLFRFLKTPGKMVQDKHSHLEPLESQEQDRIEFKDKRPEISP
# Method in brief: as §1
# ELF5 = molecular target: T11, ELF5 (Homo sapiens, UniProt Q9UKW6-2 1-255); settings: protein: recombinant; tags: N-terminal GST; dsDNA, one strand shown
# T11 sequence: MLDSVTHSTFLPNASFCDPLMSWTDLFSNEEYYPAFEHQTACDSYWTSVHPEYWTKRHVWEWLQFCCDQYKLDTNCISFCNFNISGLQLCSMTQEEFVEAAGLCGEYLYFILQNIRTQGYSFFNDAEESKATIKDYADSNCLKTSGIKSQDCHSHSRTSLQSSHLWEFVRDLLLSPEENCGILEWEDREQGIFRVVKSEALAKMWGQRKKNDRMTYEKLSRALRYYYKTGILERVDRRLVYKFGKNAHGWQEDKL
# Method in brief: as §1
# ETV3 = molecular target: T12, ETV3 (Homo sapiens, UniProt P41162-2 1-143); settings: protein: recombinant; tags: N-terminal GST; dsDNA, one strand shown
# T12 sequence: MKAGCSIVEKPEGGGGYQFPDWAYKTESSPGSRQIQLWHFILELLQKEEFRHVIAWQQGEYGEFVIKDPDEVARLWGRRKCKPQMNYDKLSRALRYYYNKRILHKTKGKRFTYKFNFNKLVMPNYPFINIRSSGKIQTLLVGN
# Method in brief: as §1
# ETV6 = ETV6 (Homo sapiens, UniProt P41212 1-452); settings: protein: recombinant; tags: N-terminal GST; dsDNA, one strand shown
# Method in brief: as §1
# Chain of ELF4 (Q99607 whole entry): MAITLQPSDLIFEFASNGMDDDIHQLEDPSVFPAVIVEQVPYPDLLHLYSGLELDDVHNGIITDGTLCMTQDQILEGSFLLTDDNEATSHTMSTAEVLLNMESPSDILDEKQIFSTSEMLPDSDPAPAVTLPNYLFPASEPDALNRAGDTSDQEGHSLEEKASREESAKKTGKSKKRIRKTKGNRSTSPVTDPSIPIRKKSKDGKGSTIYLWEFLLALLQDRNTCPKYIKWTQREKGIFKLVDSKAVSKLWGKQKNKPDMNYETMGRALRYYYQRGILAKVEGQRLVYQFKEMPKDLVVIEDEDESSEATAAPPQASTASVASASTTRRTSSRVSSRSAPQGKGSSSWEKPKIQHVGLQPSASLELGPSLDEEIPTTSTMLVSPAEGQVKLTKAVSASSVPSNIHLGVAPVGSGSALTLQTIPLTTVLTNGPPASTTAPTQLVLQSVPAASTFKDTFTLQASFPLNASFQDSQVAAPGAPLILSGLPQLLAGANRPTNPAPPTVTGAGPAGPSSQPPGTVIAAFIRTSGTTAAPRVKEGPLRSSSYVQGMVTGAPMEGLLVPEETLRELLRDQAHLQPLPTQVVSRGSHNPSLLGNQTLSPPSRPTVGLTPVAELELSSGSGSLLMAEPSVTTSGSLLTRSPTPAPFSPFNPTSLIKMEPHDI
# Chain of ETV5 (P41161 whole entry): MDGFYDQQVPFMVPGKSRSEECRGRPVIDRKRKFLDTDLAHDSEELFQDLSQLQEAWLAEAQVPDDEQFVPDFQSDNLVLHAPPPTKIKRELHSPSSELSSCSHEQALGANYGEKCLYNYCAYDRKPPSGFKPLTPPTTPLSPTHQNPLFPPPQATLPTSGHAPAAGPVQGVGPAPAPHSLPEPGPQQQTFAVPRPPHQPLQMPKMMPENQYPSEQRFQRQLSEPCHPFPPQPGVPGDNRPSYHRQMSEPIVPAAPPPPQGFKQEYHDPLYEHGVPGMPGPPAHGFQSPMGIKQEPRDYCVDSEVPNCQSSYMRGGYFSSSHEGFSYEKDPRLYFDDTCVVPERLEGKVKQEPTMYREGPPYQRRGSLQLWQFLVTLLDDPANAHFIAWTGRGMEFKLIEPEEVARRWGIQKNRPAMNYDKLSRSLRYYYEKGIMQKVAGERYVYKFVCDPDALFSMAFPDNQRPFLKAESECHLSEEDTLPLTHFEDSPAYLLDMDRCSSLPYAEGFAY
# Chain of CRX (O43186 whole entry): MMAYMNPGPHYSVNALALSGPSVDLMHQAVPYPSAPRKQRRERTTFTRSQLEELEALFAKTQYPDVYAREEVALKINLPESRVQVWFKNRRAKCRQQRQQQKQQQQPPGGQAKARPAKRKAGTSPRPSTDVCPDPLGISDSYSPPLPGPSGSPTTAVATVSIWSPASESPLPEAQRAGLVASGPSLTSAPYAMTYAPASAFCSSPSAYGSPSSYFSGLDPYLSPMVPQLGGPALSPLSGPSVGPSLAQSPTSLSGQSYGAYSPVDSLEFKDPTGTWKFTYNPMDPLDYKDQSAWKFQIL
# Chain of ETV1 (P50549 whole entry): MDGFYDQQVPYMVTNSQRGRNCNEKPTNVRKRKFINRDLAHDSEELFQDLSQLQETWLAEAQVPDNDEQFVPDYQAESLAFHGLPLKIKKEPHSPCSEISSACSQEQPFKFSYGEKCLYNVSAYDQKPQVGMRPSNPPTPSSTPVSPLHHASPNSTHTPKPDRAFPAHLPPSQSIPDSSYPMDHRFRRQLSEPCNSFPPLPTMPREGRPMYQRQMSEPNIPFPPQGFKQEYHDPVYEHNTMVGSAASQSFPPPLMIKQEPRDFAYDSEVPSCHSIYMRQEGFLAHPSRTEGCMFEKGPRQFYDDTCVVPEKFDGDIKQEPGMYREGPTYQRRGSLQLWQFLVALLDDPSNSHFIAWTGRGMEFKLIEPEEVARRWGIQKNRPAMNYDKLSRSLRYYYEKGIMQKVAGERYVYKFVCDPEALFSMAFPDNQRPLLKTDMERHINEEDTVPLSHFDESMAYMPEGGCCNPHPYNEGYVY
# Chain of ETV6 (P41212 whole entry): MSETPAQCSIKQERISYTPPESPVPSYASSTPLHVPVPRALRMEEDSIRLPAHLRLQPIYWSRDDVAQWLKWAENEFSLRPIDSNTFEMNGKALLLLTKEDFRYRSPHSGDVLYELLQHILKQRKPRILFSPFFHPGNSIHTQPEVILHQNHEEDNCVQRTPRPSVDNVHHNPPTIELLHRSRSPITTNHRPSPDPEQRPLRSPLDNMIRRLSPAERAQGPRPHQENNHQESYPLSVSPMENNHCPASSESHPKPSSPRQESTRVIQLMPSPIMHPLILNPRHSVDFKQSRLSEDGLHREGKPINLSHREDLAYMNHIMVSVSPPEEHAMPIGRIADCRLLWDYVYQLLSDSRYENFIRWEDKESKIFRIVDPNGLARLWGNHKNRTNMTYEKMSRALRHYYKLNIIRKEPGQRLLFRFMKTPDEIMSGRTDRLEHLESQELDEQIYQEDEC
# Chain of HSF1 (Q00613 whole entry): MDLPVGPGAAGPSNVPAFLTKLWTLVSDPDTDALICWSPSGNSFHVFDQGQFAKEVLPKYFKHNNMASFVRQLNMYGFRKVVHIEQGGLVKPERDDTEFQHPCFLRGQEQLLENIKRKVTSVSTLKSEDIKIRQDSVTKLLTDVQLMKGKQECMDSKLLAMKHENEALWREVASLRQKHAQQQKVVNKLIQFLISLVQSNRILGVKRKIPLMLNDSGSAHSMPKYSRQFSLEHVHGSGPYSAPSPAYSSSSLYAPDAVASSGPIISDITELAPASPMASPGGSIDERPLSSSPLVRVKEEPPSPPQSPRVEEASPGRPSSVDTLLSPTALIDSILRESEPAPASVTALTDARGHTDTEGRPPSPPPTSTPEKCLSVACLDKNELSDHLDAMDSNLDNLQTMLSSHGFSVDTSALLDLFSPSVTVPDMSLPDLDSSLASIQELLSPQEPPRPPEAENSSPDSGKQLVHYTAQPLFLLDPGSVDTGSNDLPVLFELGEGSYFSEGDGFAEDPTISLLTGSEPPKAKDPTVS
sequence,measurement,setting,value
TCTCCA,binding signal,FEV,"1.44 fold enrichment (6-mer frequency, TF over GST control)"
same,binding signal,ETV5,"1.39 fold enrichment (6-mer frequency, TF over GST control)"
same,binding signal,HSF1,"1.91 fold enrichment (6-mer frequency, TF over GST control)"
same,binding signal,SPIC,"1.36 fold enrichment (6-mer frequency, TF over GST control)"
same,binding signal,ELF4,"1.42 fold enrichment (6-mer frequency, TF over GST control)"
same,binding signal,ELK4,"1.69 fold enrichment (6-mer frequency, TF over GST control)"
same,binding signal,ETV2,"1.55 fold enrichment (6-mer frequency, TF over GST control)"
same,binding signal,ELF3,"1.29 fold enrichment (6-mer frequency, TF over GST control)"
same,binding signal,CRX,"1.52 fold enrichment (6-mer frequency, TF over GST control)"
same,binding signal,ETV1,"1.38 fold enrichment (6-mer frequency, TF over GST control)"
same,binding signal,ERF,"1.42 fold enrichment (6-mer frequency, TF over GST control)"
same,binding signal,ETV3L,"1.58 fold enrichment (6-mer frequency, TF over GST control)"
same,binding signal,ETS2,"1.53 fold enrichment (6-mer frequency, TF over GST control)"
same,binding signal,SPDEF,"1.5 fold enrichment (6-mer frequency, TF over GST control)"
same,binding signal,ETV7,"1.31 fold enrichment (6-mer frequency, TF over GST control)"
same,binding signal,ELF5,"1.37 fold enrichment (6-mer frequency, TF over GST control)"
same,binding signal,ETV3,"1.41 fold enrichment (6-mer frequency, TF over GST control)"
same,binding signal,ETV6,"1.4 fold enrichment (6-mer frequency, TF over GST control)"
